# Measured values reported in ChEMBL document CHEMBL3988442, “University of Dundee, Small-Polar-MMV Screening Library” (2021).
# About 13,000 (27%) of roughly 48,000 compounds showed an effect of 50% or more. The list shows a part of the results.
# Tested on: Wolbachia pipientis
# Assay: Anti-Wolbachia Cell-Based Screen
# Format: functional
# Parameters: scale not given: in the data most compounds retested in dose-response had high values
# Settings: 5 µM
row,SMILES,Percent Effect [%]
1,N#Cc1ccc(S(=O)(=O)N2CC(CC(=O)O)c3ccccc32)cc1 (configuration not stated),-12.53
2,CCOCC(=O)N1CC(=O)Nc2cc(Br)ccc21,-5.264
3,CSc1nccc(NCc2cc3n(n2)CCCN(C(=O)C2CCC2)C3)n1,104.3
4,CN(Cc1noc(C2CC2)n1)CC1CCN(CCO)CC1,15.04
5,CC(C)C(=O)N1CCCC(c2cncc(Oc3cccnc3)n2)C1 (configuration not stated),130.5
6,NC(=O)CCn1ccc(NC(=O)c2ccc(OCC3CC3)cc2)n1,-25.96
7,CCN1CCN(S(=O)(=O)N2CCc3ccccc3C2)[C@H]2CS(=O)(=O)C[C@H]21,-15.22
8,CN(C)[C@@H]1CN(Cc2ccoc2)C[C@@H]2CCCO[C@@H]21.O=C(O)C(F)(F)F.O=C(O)C(F)(F)F,-4.757
9,CC(Cn1cncn1)NCCN1CCc2ccccc2C1 (configuration not stated),12.32
10,CCN(Cc1nccn1C)C(=O)c1ccc(NCCc2c[nH]cn2)nc1,-4.233
11,O=C(NC1CCCN(CCCc2ccccc2)C1)C1=CCCCC1 (configuration not stated),81.9
12,CC(C)(C)CC(=O)NC[C@H]1OC[C@@H](NCc2ccccn2)[C@@H]1O,-12.57
13,CC(C)c1nccn1C1CCCN(C(=O)c2ccc(=O)n(C)n2)C1 (configuration not stated),4.106
14,CN1CCC/C1=N\S(=O)(=O)c1ccc(NC(=O)c2ccsc2)cc1,106.5
15,COc1ccc(N2CCC(N(C)C(C)C(=O)N(C)C)CC2)cc1 (configuration not stated),7.179
16,CN(CC1CC1)c1ccc2ccc(C(=O)NCCc3ccccc3)cn12,99.05
17,CN(C)c1ccc(CC(=O)N2CCOCC(O)C2)cc1 (configuration not stated),-50.44
18,COCC1CN(CCc2ccc(OC)c(OC)c2)Cc2c1cnn2C (configuration not stated),98.17
19,COC1CCCN(C(=O)c2sc(CC(C)C)nc2C)C1 (configuration not stated),-1.564
20,O=C1N[C@H]2OCCC[C@H]2[C@H](c2ccccc2)N1,111.8
21,Cc1nc(C)n(C2CCCN(C(=O)c3ccccc3C)C2)n1 (configuration not stated),3.222
22,CN(Cc1cc(=O)c(O)co1)C1CCCN(c2ccccc2)C1 (configuration not stated),-2.476
23,O=C(c1ccc2[nH]ccc2c1)N1CCn2cnc(COCC3CC3)c2C1,-3.31
24,Cc1cc(C)n(CC2CCCCN2CC(=O)N(C)Cc2ccco2)n1 (configuration not stated),-0.03535
25,NC(=O)CN1C(=O)CO[C@H]2CN(Cc3ccc(Cl)cc3)C[C@H]21,-3.813
26,CNc1cc(C)nc(N2Cc3cnn(Cc4ccc(F)cc4)c3C2)n1,67.48
27,CS(=O)(=O)N1CCC(OCCCc2ccccc2)C1 (configuration not stated),-9.606
